Drawing on PubChem BioAssay (EPA / NIEHS), this text covers outcome and AC50 for 25 molecules.

Inconclusive results are not listed. Activity calls are given as the source filed them. The calls were made as follows: active = hit-call score of the fitted dose curve at least 0.9, where 1 is the maximum; inconclusive = response in the unintended direction; inactive = score below 0.9.

The target in the first assay is Retinoic acid receptor RXR-alpha (Homo sapiens) (UniProt P19793). The assay is described as follows: ATG_RXRa_TRANS: Attagene TRANS-FACTORIAL HepG2 Assay for human Retinoid X Receptor alpha (RXRa) (AID 2283012). In a few lines: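 Chimeric NR-GAL4 trans-activation in HepG2, 24 h treatment; reporter transcripts quantified by fluorescence on capillary electrophoresis, analysed for upward change from DMSO.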
Chain of Retinoic acid receptor RXR-alpha (Homo sapiens) (P19793 whole entry, looked up, the tested form may be a part): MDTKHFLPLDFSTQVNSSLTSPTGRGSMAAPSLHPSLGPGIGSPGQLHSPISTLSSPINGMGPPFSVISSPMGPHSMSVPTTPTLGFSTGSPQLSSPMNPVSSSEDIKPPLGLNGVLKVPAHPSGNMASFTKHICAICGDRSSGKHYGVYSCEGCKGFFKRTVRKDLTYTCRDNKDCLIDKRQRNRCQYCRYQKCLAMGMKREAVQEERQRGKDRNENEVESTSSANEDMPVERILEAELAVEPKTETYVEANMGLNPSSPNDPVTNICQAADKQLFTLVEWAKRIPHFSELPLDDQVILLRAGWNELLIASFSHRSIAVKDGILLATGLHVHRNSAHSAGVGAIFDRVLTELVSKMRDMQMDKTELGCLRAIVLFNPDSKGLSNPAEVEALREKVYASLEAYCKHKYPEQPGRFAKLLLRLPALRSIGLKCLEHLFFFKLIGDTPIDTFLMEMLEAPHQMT
For the molecule `CCCC1CCC(=O)O1` (stereo not given), the result was inactive. For `O=[N+]([O-])c1ccc(Nc2ccc(Nc3ccccc3)c(S(=O)(=O)O)c2)c([N+](=O)[O-])c1`, the call was inactive. In the case of `C=C(C)C(=O)O`, the call was inactive. With `CCCCCCOC(=O)CCCCC`, the call was inactive. `CCN(CC)c1ccc2c(-c3ccccc3C(=O)O)c3ccc(=[N+](CC)CC)cc-3oc2c1`: the molecule was classed as inactive.

For a further assay, the target named is human Retinoid X Receptor beta (RXRb), RXRB (gene 6257) (UniProt P28702). The assay is described as follows: ATG_RXRb_TRANS: Attagene TRANS-FACTORIAL HepG2 Assay for human Retinoid X Receptor beta (RXRb) (AID 2283013). The method, boiled down: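 After a 24 h incubation with test chemical, transfected HepG2 cells carrying NR-Gal4 fusions and GAL4-UAS reporter transcription units yield RNA whose reporter cDNA is FAM-labelled, HpaI-cut and sized by capillary electrophoresis; increases over DMSO are scored.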
Chain of human Retinoid X Receptor beta (RXRb), RXRB (gene 6257) (P28702 whole entry, looked up, the tested form may be a part): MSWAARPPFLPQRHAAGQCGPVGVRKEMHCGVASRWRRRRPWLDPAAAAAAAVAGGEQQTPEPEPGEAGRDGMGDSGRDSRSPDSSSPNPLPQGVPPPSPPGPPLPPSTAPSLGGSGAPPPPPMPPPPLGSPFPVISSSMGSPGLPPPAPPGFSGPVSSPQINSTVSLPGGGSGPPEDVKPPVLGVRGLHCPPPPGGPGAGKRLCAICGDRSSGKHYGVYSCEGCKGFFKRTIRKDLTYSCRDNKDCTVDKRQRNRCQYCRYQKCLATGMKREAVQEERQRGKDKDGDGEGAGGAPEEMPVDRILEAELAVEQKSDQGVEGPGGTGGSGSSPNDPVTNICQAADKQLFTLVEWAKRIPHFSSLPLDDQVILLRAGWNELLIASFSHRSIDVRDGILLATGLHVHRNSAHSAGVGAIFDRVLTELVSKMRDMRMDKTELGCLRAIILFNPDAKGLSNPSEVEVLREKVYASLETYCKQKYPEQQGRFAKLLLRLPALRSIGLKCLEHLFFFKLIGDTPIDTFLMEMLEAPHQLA
Take `Cc1ccc(C(=O)O)o1`: the molecule was called inactive. With `CC1(C)[C@H]2CC[C@]1(C)[C@H](O)C2`, the molecule was classed as inactive. In the case of `CC(=O)[O][Al][O]C(C)=O`, the concentration at half-maximal activity (AC50) is 44.5 µM (active). With `CCCC/C=C\CCCCCCCCCC=O`, the AC50 is 6.07 µM (active). As for `CCCCCCCCCCCCSC`, the AC50 was 100 µM (active). As for `Sc1nc(S)nc(S)n1`, the molecule was classed as inactive.

With `CNC[C@H](O)c1cccc(O)c1`, the AC50 was 33.9 µM (active).

In the case of `CCCC[n+]1ccccc1`, the call was inactive.

For `NC(=O)c1ccccc1Cl`, the call was inactive.

Turning to `Clc1cccc(Cl)n1`, the outcome was inactive. In the case of `O=C(O)C[C@H](O)C[C@H](O)/C=C/c1c(C2CC2)nc2ccccc2c1-c1ccc(F)cc1`, the call was inactive. Turning to `CSc1nc(NC2CC2)nc(NC(C)(C)C)n1`, the AC50 is 22.7 µM (active). `O=C(O)c1ccc([N+](=O)[O-])cc1`: the outcome was inactive. In the case of `CCCc1ccccc1O`, the AC50 was 65.7 µM (active). In the case of `CC[C@]12CCCN3CCc4c(n(c5ccccc45)[C@@](O)(C(=O)OC)C1)[C@@H]32`, the call was inactive. On the same count and under the same terms, then `Cc1ccc2n[nH]nc2c1`, with “inactive”; and `CCCCCCCCCCCCN(CCCCCCCCCCCC)CCCCCCCCCCCC`, with “inactive”; and `CCCCCC(=O)OCCc1ccccc1`, with “inactive”. On the same count and under the same terms, then `CC(C)C(C)(C)C(C)(C)C(C)(C)S`, with “inactive”. As to `CCCCCCCCCCN`, the molecule was classed as inactive.

The AC50 is the concentration giving half of the maximal activity seen.
